According to PubChem BioAssay:
Where “and” joins values, the source holds several entries; their conditions need not be identical. Equal entries are not always repeated.

The compounds below were run on Human papillomavirus type 1a E7 protein (residues 1-88) (assay: HPV1a E7 small-molecule binders, primary screen, biochemical, small-molecule microarray, residues 1-88, 635 nm (AID 1129)). Settings: small-molecule microarray binding, fluorescence 635 nm; higher = more signal.
`CC(C)=NOC[C@@H](O)COCc1ccco1` was tested, and the composite z-score was -1.73.
In the case of `COC(=O)C1=C(C)N(Cc2ccccc2)C2=C(C(C)=O)C[C@@](O)(C(=O)OC)C(=O)N2[C@@H]1c1ccccc1`, the composite z-score is reported as 0.5 and 0.2.
In the case of `COC(=O)[C@@]1(Cc2ccc(OC)cc2)[C@H]2c3cc(C(=O)N(C)C)n(Cc4ccc(O)c(OC)c4)c3C[C@H]2CN1C(=O)c1ccccc1`, the composite z-score is reported as 1.24 and 1.21.
In the case of `C=CC[C@H](O)c1ccc(OCCO)cc1`, the composite z-score is reported as -1.1 and -1.32.
`CC(C)=NO[C@@H](C)c1cc(-c2c(C)cc(C)cc2C)no1` showed a composite z-score of -0.705.
In the case of `C[N+](C)(C)CCCCNC(=O)[C@H]1C[C@H]2C(=O)N[C@@H](CCCC[N+](C)(C)C)C(=O)N2[C@H]1c1ccc(O)cc1`, the composite z-score is reported as 0.395 and -1.59.
In the case of `C[C@@]1([C@@H](NC(=O)Cc2ccccc2)c2ccc(-c3ccccc3)cc2)C[C@H]1C1CCCCC1`, the composite z-score is reported as 1.18 and 1.08 and 0.987.
`CCN1C(=O)[C@H]2[C@H]3[C@H](O)[C@H](O)CC(=NOC)[C@@H]3CC[C@H]2C1=O` gave a composite z-score of -0.805.
With `O=C1NC(=O)C2C1C=CC(C(O)c1ccc([N+](=O)[O-])cc1)N2Nc1ccc(Cl)cc1Cl` (stereo not given) the composite z-score was 1.14 and 1.18.
With `C=C[C@H](C)[C@@H](O)c1ccc(OCCO)cc1` the composite z-score was -1.38 and -0.449.
`CC(C)CON=C1C[C@@H](O)[C@@H](O)[C@@H]2[C@@H]3C(=O)N(c4cccc(Oc5ccccc5)c4)C(=O)[C@@H]3CC[C@H]12` was tested, and the composite z-score was 0.347.
`CO[C@H]1COC(=O)CC=C[C@@H](C)COC(=O)[C@H](CCSC)NC(=O)CC=C[C@@H]1C` was tested, and the composite z-score was -0.375 and -0.74.
For `C=C[C@@H](OC)[C@H](O)c1ccc(OCCO)cc1`, the composite z-score was -0.875 and -0.95.
`CCOC(=O)c1ccc(NC(=O)O[C@H]2[C@H](OC(=O)Nc3ccccc3)[C@@H](OC(=O)Nc3ccccc3)[C@@H](OC)O[C@@H]2CO)cc1` was tested, and the composite z-score was 1.26 and 1.28.
In the case of `C=CCN(C(=O)C(c1cccs1)N(CCOCCO)C(=O)/C=C\C(=O)O)c1ccc(OC)cc1` (stereo not given), the composite z-score is reported as -0.923 and -1.57.
`C#CCN1C(/C=C/c2ccccc2)C(=O)OC[C@H]1c1ccccc1` (stereo not given in full) was tested, and the composite z-score was 0.455 and 0.0982.
For `CO[C@@H]1COC(=O)CC=C[C@H](C)COC(=O)[C@H](C)NC(=O)CC=C[C@H]1C`, the composite z-score was -0.375.
For `Cc1cc2c(nc1C)CCCN2CC(O)CN1CCCc2nc(-c3ccc(Br)cc3)ccc21` (stereo not given), the composite z-score was 1.15 and 1.16.
`C=CCN(CCCCC)C(=O)C(c1cccs1)N(CCOCCO)C(=O)/C=C\C(=O)O` (stereo not given) was tested, and the composite z-score was -1.05 and -0.826.
In the case of `COc1ccc(-c2ccc3c(n2)CCCN3CC(O)CN2CCCc3nc(-c4ccc(Br)cc4)ccc32)cc1` (stereo not given), the composite z-score is reported as 0.601 and 0.387.
For `C=C[C@H](OC)[C@@H](O)c1ccc(OCCO)cc1`, the composite z-score was -1.73 and -0.721.
In the case of `C=CCN(C(=O)C1N(CCCCCCO)C(=O)C2C(C(=O)O)C3C=CC21O3)c1ccc(OC)cc1` (stereo not given), the composite z-score is reported as -1.26 and -1.68.
For `O=C1C[C@]2(c3ccc([N+](=O)[O-])cc3)C(=O)N(Cc3ccccc3)c3cc(CO)ccc3[C@H]2N1C1CCCCC1`, the composite z-score was 0.905 and 0.134.
In the case of `C=CCN(C(=O)C1N(c2c(Cl)cccc2CO)C(=O)C2C(C(=O)O)C3C=CC21O3)c1ccc(OC)cc1` (stereo not given), the composite z-score is reported as -0.52 and -1.47.
In the case of `C=CCN(C(=O)C1N(CCOCCO)C(=O)C2C(C(=O)O)C3C=CC21O3)C(C)(C)C` (stereo not given), the composite z-score is reported as -1.66 and -0.815.
In the case of `COC(=O)C1=C2N(Cc3ccccc3)C(C)=C(C(=O)OC)[C@@H](c3ccccc3)N2C(=O)[C@](O)(C(=O)OC)C1`, the composite z-score is reported as 0.644 and 0.0112.
With `O=c1n(-c2ccccc2)c(=O)n2n1CC[C@@H]1C(=NOC[C@@H](O)COCc3ccco3)[C@H]3O[C@H]3[C@@H](O)[C@@H]12` the composite z-score was 0.0776 and -0.425.
In the case of `CC(CO)N1C(=O)[C@@H]2C3C(=O)OCCC=C[C@H]3OC23C=CCN(c2ccc(Cl)cc2)C(=O)[C@@H]13` (stereo not given in full), the composite z-score is reported as -1.31 and -0.0543.
In the case of `CC(C)[Si]1(C(C)C)OCc2cc(CCCc3cc4c(c(CCc5ccccc5)n3)[Si](C(C)C)(C(C)C)OC4)nc(CCc3ccccc3)c21`, the composite z-score is reported as -0.265 and 0.56.
`C=CCN(Cc1ccccc1)C(=O)C1N(CCOCCO)C(=O)C2C(C(=O)O)C3C=CC21O3` (stereo not given) was tested, and the composite z-score was -0.804 and -0.812.
With `C[N+](C)(C)CCCCCCNC(=O)[C@H]1C[C@H]2C(=O)N[C@@H](CCCC[N+](C)(C)C)C(=O)N2[C@H]1c1cccc(OCCO)c1` the composite z-score was 0.516 and -0.266.
With `CCCCCN1CC=CC23O[C@@H]4C=CCCOC(=O)C4[C@H]2C(=O)N(C(C)CO)[C@@H]3C1=O` (stereo not given in full) the composite z-score was -0.367 and -0.292.
In the case of `O=C1[C@H]2[C@H]3[C@H](O)[C@H](O)CC(=NOCc4ccccc4)[C@H]3CC[C@H]2C(=O)N1Cc1ccccc1`, the composite z-score is reported as -0.137.
`CO[C@H]1COC(=O)CC=C[C@H](C)[C@H](OC)COC(=O)[C@@H](C)COC(=O)CC=C[C@@H]1C` was tested, and the composite z-score was 0.151 and -0.833.
In the case of `CN1C(=O)C2CC=C([C@H]3Oc4ccccc4S(=O)(=O)N4CCC[C@@H]34)CC2C1=O` (stereo not given in full), the composite z-score is reported as -0.984 and -0.409.
For `C[C@@H](ON=C1[C@H]2CCn3c(=O)n(-c4ccccc4)c(=O)n3[C@H]2[C@H](O)[C@@H]2O[C@H]12)c1cn([C@H](CO)Cc2ccccc2)nn1`, the composite z-score was 0.23.
For `CCOC(=O)C[C@H]1[C@H](OC(=O)c2ccccc2-c2ccccc2)[C@@H](NC(=O)Cc2ccc(OC)cc2)c2cc(OCCCO)ccc2N1C(=O)c1ccc2ccccc2n1`, the composite z-score was 0.24 and 0.622.
Compound `CCOC(=O)[C@H](CC(C)C)NC(=O)CCC1CC(OC(=O)NCc2cccc3ccccc23)CC2(CCCC(COC(=O)NCc3ccccc3)O2)O1` (stereo not given in full) has a composite z-score of -0.439.
`Cc1ccc(S(=O)(=O)N[C@@H]2COC(=O)CC=C[C@@H](C)[C@@H]3C=C[C@H](O)[C@@H](COC(=O)CC=C[C@H]2C)O3)cc1` was tested, and the composite z-score was -0.617 and -0.0999.
For `CO[C@@H]1COC(=O)[C@H](Cc2ccccc2)NC(=O)CC=C[C@@H](C)[C@H](OC)COC(=O)[C@@H](C)NC(=O)CC=C[C@H]1C`, the composite z-score was -0.184 and -0.37.
